Data reported in PubChem BioAssay (NCI).
This is part of a sample that, as a whole, favours compounds with a hit. Of some 83,000 tested, about 20% had one in any assay.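 Single-concentration screen, 48 h exposure, 96-well plates. Endpoint: percent growth. Below 10 = active.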 Activity calls are given as the source filed them.

Key:
Assay in all cases: NCI-60 one-dose screen, 48 h (100 = growth as untreated, 0 = no growth, -100 = all killed)
Conditions in all cases: 10 µM unless noted
SK-MEL-2 melanoma = system: SK-MEL-2 melanoma
EKVX NSCLC = system: EKVX NSCLC
SN12C renal = system: SN12C renal
UO-31 renal = system: UO-31 renal
TK-10 renal = system: TK-10 renal
ACHN renal = system: ACHN renal
CAKI-1 renal = system: CAKI-1 renal
A498 renal = system: A498 renal
CCRF-CEM leukemia = system: CCRF-CEM leukemia
MOLT-4 leukemia = system: MOLT-4 leukemia
SR leukemia = system: SR leukemia
RPMI-8226 leukemia = system: RPMI-8226 leukemia
OVCAR-8 ovarian = system: OVCAR-8 ovarian
OVCAR-5 ovarian = system: OVCAR-5 ovarian
OVCAR-4 ovarian = system: OVCAR-4 ovarian
SK-OV-3 ovarian = system: SK-OV-3 ovarian
IGROV1 ovarian = system: IGROV1 ovarian
OVCAR-3 ovarian = system: OVCAR-3 ovarian
HS 578T breast = system: HS 578T breast
NCI/ADR-RES ovarian = system: NCI/ADR-RES ovarian

Measured: growth

COc1ccc(/C=C(\C#N)C(=O)N2c3ccccc3Sc3ccc(SC)cc32)cc1F
inactive: SK-MEL-2 melanoma 96.2% | EKVX NSCLC 97.8% | SN12C renal 99.4% | UO-31 renal 76.2% | TK-10 renal 97.1% | ACHN renal 88.5% | CAKI-1 renal 68.9% | A498 renal 79.5% | CCRF-CEM leukemia 93.9% | MOLT-4 leukemia 82.9% | SR leukemia 121% | RPMI-8226 leukemia 95.6% | OVCAR-8 ovarian 91.4% | OVCAR-5 ovarian 86.5% | OVCAR-4 ovarian 75.4% | SK-OV-3 ovarian 100% | IGROV1 ovarian 91.1% | OVCAR-3 ovarian 93.4% | HS 578T breast 85% | NCI/ADR-RES ovarian 92.7%

CC(Nc1c(C#N)cnc2ccc(-c3cnc(N)nc3)cc12)c1ccccc1 (configuration not stated)
inactive: SN12C renal 14.7% | ACHN renal 14.6% | CCRF-CEM leukemia 19.1% | SR leukemia 14% | OVCAR-8 ovarian 21.3% | OVCAR-5 ovarian 23.5% | OVCAR-4 ovarian 16.5% | OVCAR-3 ovarian 15.3%
active: SK-MEL-2 melanoma 2.77% | EKVX NSCLC 0.82% | UO-31 renal 7.41% | TK-10 renal -20.7% | CAKI-1 renal 1.74% | A498 renal -38.6% | MOLT-4 leukemia 2.96% | RPMI-8226 leukemia -11% | SK-OV-3 ovarian -0.597% | IGROV1 ovarian -16% | HS 578T breast -22.5%

CN(Cc1ccccc1)S(=O)(=O)/N=C1\NC(=O)NC1=C(Cl)Cl
active: ACHN renal -90.8% | CCRF-CEM leukemia -12.8% | SR leukemia -0.359% | RPMI-8226 leukemia -1.12% | IGROV1 ovarian 3.38% | OVCAR-3 ovarian -81.7%
inactive: SK-MEL-2 melanoma 87.8% | EKVX NSCLC 86.2% | SN12C renal 18.4% | UO-31 renal 93.3% | TK-10 renal 44.1% | CAKI-1 renal 86.8% | A498 renal 70.8% | MOLT-4 leukemia 10.3% | OVCAR-8 ovarian 93.9% | OVCAR-5 ovarian 11.9% | OVCAR-4 ovarian 91.8% | SK-OV-3 ovarian 110% | HS 578T breast 96.7%

COc1ccc(C2CC(c3cccc(Nc4nc(Cl)nc5cc(OC)c(OC)cc45)c3)=Nc3c(N)nc(N)nc3N2)cc1 (configuration not stated)
inactive: SK-MEL-2 melanoma 100% | EKVX NSCLC 92.1% | SN12C renal 81.8% | UO-31 renal 90.7% | TK-10 renal 117% | ACHN renal 100% | CAKI-1 renal 94% | A498 renal 94.7% | CCRF-CEM leukemia 36% | MOLT-4 leukemia 43.6% | RPMI-8226 leukemia 38.4% | OVCAR-8 ovarian 70.1% | OVCAR-5 ovarian 111% | OVCAR-4 ovarian 96.6% | SK-OV-3 ovarian 121% | IGROV1 ovarian 92.5% | OVCAR-3 ovarian 75.3% | HS 578T breast 94.4% | NCI/ADR-RES ovarian 92.3%
active: SR leukemia 3.81%

Cn1cc(-c2nc(N)nnc2-c2c[nH]c3ccccc23)c2cc(Br)ccc21
inactive: SK-MEL-2 melanoma 19.5% | EKVX NSCLC 45.6% | SN12C renal 27.9% | UO-31 renal 33.5% | TK-10 renal 88.6% | ACHN renal 38.9% | CAKI-1 renal 25.2% | SR leukemia 26.7% | RPMI-8226 leukemia 12.9% | OVCAR-8 ovarian 33% | OVCAR-5 ovarian 55.1% | OVCAR-4 ovarian 74.1% | SK-OV-3 ovarian 29.7% | IGROV1 ovarian 30.5% | OVCAR-3 ovarian 16.9% | NCI/ADR-RES ovarian 20.2%
active: A498 renal -12.1% | CCRF-CEM leukemia 7.57% | MOLT-4 leukemia 8.98% | HS 578T breast 2.13%

Cc1ccc(-c2nn(-c3ccccc3)cc2/C=C/C(=O)c2ccc(NC(=O)CCCCCCC(=O)NO)cc2)cc1
inactive: SK-MEL-2 melanoma 88.2% | EKVX NSCLC 85.8% | SN12C renal 73.5% | UO-31 renal 52.2% | TK-10 renal 70.2% | ACHN renal 87.9% | CAKI-1 renal 58.1% | A498 renal 58.2% | CCRF-CEM leukemia 38.8% | MOLT-4 leukemia 38.5% | SR leukemia 85.4% | RPMI-8226 leukemia 70.5% | OVCAR-8 ovarian 62.5% | OVCAR-5 ovarian 79.2% | OVCAR-4 ovarian 79.8% | SK-OV-3 ovarian 70.7% | IGROV1 ovarian 69.1% | OVCAR-3 ovarian 75.9% | HS 578T breast 47.1% | NCI/ADR-RES ovarian 70.4%

CCNC(=O)Oc1ccc(/C(=C(/C)c2ccccc2)c2ccc(OCCN3CCCCCC3)cc2)cc1
inactive: EKVX NSCLC 52.4% | SN12C renal 26.4% | TK-10 renal 66.5% | ACHN renal 18.9% | A498 renal 26.6% | OVCAR-5 ovarian 35.1% | OVCAR-4 ovarian 36.4% | SK-OV-3 ovarian 51.8% | IGROV1 ovarian 32.9%
active: SK-MEL-2 melanoma -30% | UO-31 renal -20.3% | CAKI-1 renal 8.75% | CCRF-CEM leukemia 7.24% | MOLT-4 leukemia 2.51% | SR leukemia 0.632% | RPMI-8226 leukemia -32.8% | OVCAR-8 ovarian 7.06% | OVCAR-3 ovarian 6.04% | HS 578T breast -12.8%

NC(=O)c1c(NC(=O)c2ccc(F)cc2F)sc2c1CCC(=O)C2
inactive: SK-MEL-2 melanoma 102% | EKVX NSCLC 73.6% | SN12C renal 72.9% | UO-31 renal 29.3% | TK-10 renal 61.9% | CAKI-1 renal 33.9% | A498 renal 100% | CCRF-CEM leukemia 18.3% | MOLT-4 leukemia 40.6% | SR leukemia 35.8% | OVCAR-8 ovarian 44% | OVCAR-5 ovarian 24.5% | OVCAR-4 ovarian 27% | SK-OV-3 ovarian 103% | IGROV1 ovarian 50.5% | OVCAR-3 ovarian 14.8% | HS 578T breast 43.9% | NCI/ADR-RES ovarian 32.7%
active: ACHN renal 7.96% | RPMI-8226 leukemia 9.53%

N#Cc1cccc(/C(N)=N/C(N)=N/c2nc3ccccc3s2)c1
inactive: SK-MEL-2 melanoma 40.4% | EKVX NSCLC 43.3% | SN12C renal 34.9% | UO-31 renal 44.2% | TK-10 renal 81.3% | ACHN renal 48.3% | CAKI-1 renal 34% | MOLT-4 leukemia 27.7% | SR leukemia 26.2% | OVCAR-8 ovarian 35% | OVCAR-5 ovarian 62.3% | OVCAR-4 ovarian 91.7% | SK-OV-3 ovarian 41.6% | IGROV1 ovarian 36.6% | OVCAR-3 ovarian 20.6% | HS 578T breast 23% | NCI/ADR-RES ovarian 14.3%
active: A498 renal -4.3% | CCRF-CEM leukemia 6.56% | RPMI-8226 leukemia 8.74%

O=C(CN1CCN(c2cc(=O)n(-c3ccccc3)c3ccccc23)CC1)Nc1ccc(F)cc1
inactive: SK-MEL-2 melanoma 87.9% | EKVX NSCLC 48.7% | SN12C renal 77.7% | UO-31 renal 40.6% | TK-10 renal 73.1% | ACHN renal 65.4% | CAKI-1 renal 63.7% | A498 renal 53.6% | CCRF-CEM leukemia 70% | MOLT-4 leukemia 44.4% | SR leukemia 76.4% | RPMI-8226 leukemia 61.5% | OVCAR-8 ovarian 71.2% | OVCAR-5 ovarian 101% | OVCAR-4 ovarian 22.7% | SK-OV-3 ovarian 78.6% | IGROV1 ovarian 60.1% | OVCAR-3 ovarian 71.8% | HS 578T breast 88.7% | NCI/ADR-RES ovarian 64.3%

CN(C)C(=O)c1cc(-c2ccc3ncnc(NCc4ccccc4)c3c2)cnc1N
active: A498 renal -2.78%
inactive: SK-MEL-2 melanoma 95.2% | EKVX NSCLC 47.9% | SN12C renal 56.7% | UO-31 renal 50.6% | TK-10 renal 21.9% | ACHN renal 69.2% | CAKI-1 renal 27.2% | CCRF-CEM leukemia 88% | MOLT-4 leukemia 96.8% | SR leukemia 89.3% | RPMI-8226 leukemia 50.5% | OVCAR-8 ovarian 97.3% | OVCAR-5 ovarian 62.9% | OVCAR-4 ovarian 80.7% | SK-OV-3 ovarian 110% | IGROV1 ovarian 34.2% | OVCAR-3 ovarian 85.1% | HS 578T breast 81.8% | NCI/ADR-RES ovarian 104%

Cc1nn(-c2ccccc2)c2ncnc(N/N=C/c3ccccc3O)c12
inactive: SK-MEL-2 melanoma 35.4% | EKVX NSCLC 23.7% | TK-10 renal 40.6% | A498 renal 58.4% | MOLT-4 leukemia 14.3% | SR leukemia 11.5% | RPMI-8226 leukemia 20.4% | OVCAR-8 ovarian 12.2% | OVCAR-5 ovarian 35.9% | OVCAR-4 ovarian 28.6% | SK-OV-3 ovarian 10.4% | OVCAR-3 ovarian 29.4% | HS 578T breast 35.6%
active: SN12C renal 8.87% | UO-31 renal -25.8% | ACHN renal 3.52% | CAKI-1 renal 3.12% | CCRF-CEM leukemia 8.92% | IGROV1 ovarian 3.8% | NCI/ADR-RES ovarian 3.15%

COc1cc(-c2nc(-c3ccccc3)[nH]c2-c2ccnc(NCCCNS(=O)(=O)c3cccc(F)c3)n2)ccc1Cl
inactive: SK-MEL-2 melanoma 43.5% | EKVX NSCLC 54.3% | SN12C renal 57.7% | UO-31 renal 35.9% | TK-10 renal 72.3% | ACHN renal 32.8% | CAKI-1 renal 42.9% | A498 renal 70.4% | CCRF-CEM leukemia 24.6% | MOLT-4 leukemia 19.6% | SR leukemia 32.2% | RPMI-8226 leukemia 27.2% | OVCAR-8 ovarian 31.7% | OVCAR-5 ovarian 88.1% | OVCAR-4 ovarian 56.3% | SK-OV-3 ovarian 76.8% | IGROV1 ovarian 40.6% | OVCAR-3 ovarian 40.7% | HS 578T breast 78% | NCI/ADR-RES ovarian 31.9%

CCC(CC)N1C(=O)/C(=c2\sc3n(c2=O)NC2C(N=3)N(CC)C(=O)N2CC)c2ccccc21 (configuration not stated)
inactive: SK-MEL-2 melanoma 101% | EKVX NSCLC 59.6% | SN12C renal 56% | UO-31 renal 54.4% | TK-10 renal 127% | ACHN renal 50.4% | CAKI-1 renal 50.8% | A498 renal 52.3% | CCRF-CEM leukemia 55.3% | MOLT-4 leukemia 59.8% | SR leukemia 54.5% | RPMI-8226 leukemia 64.7% | OVCAR-8 ovarian 81.6% | OVCAR-5 ovarian 57.3% | OVCAR-4 ovarian 63.6% | SK-OV-3 ovarian 95.7% | IGROV1 ovarian 44.7% | OVCAR-3 ovarian 31.5% | HS 578T breast 73.1% | NCI/ADR-RES ovarian 26.3%

Cn1cc(-c2nc(N)nnc2-c2c[nH]c3ccc(Br)cc23)c2cc(Br)ccc21
inactive: SK-MEL-2 melanoma 26.8% | EKVX NSCLC 65.1% | SN12C renal 44.7% | UO-31 renal 54.1% | TK-10 renal 98% | ACHN renal 52% | CAKI-1 renal 40.3% | A498 renal 18.3% | CCRF-CEM leukemia 11.8% | MOLT-4 leukemia 17.7% | SR leukemia 20.4% | RPMI-8226 leukemia 31.1% | OVCAR-8 ovarian 57.8% | OVCAR-5 ovarian 79.9% | OVCAR-4 ovarian 110% | SK-OV-3 ovarian 72.4% | IGROV1 ovarian 43.7% | OVCAR-3 ovarian 26.8% | HS 578T breast 76.7% | NCI/ADR-RES ovarian 46.5%
